The test deals with VDR:RXRa (NR concentration 270 nM, RXRa partner concentration 90 nM). Description: PBM binding z-score (relative to random genomic background probes); higher = stronger binding; sequences stand for … in GC…GCGATTGACAGCGTAGAATGAAGG
The method, then:
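Protein-binding microarray (Agilent 4x180K custom design, double-stranded 60-nt probes: 5' GC cap, 34-nt variable region, 24-nt constant primer region; full probe sequence given). Purified or IVT nuclear receptor:RXRα heterodimers (3:1 NR:RXRα, mostly 270:90 nM) or homodimers were incubated for 1 h in PBS with 2% milk and no ligand, then detected with Alexa488 antibodies. Fluorescence from o1-orientation probes (~5 replicates averaged) was converted to z-scores against 500 random hg19 background probes. Variable regions are seed direct-repeat (DR0–DR5) sites, all their single-nucleotide variants and half-site ablations.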
Regarding ACCATTAGTTGACTTAGGGCAACCGATACGACGC, the PBM binding z-score turned out to be 0.475.

As for TCATATAGGTAATACTGGTGAAAGTCGGCATCTA, the PBM binding z-score stood at 0.963.

In turn, TGAATGAGGTTATAAGTTCAGGGAACGTTGCAAA yielded a PBM binding z-score of 3.67.

For TCTATTAGTTGAGTAGGGCAACCGAAACAGCGGA, the PBM binding z-score is -0.07.

In turn, CGAACTAGGTTATCCAGGACAGTGAATACATTGA showed a PBM binding z-score of 1.57.

TCTATTAGTTTAAGGGCAACCGACGAGTCCGTTT: the PBM binding z-score amounted to 1.61.

GCTAGTTGGTCAGTAAACGGTCACACACCGGTCG showed a PBM binding z-score of -0.0437.

Sequence ATCTCTAGATAAAAGTTCAGTGAATCCCGAGGAT displayed a PBM binding z-score of 0.828.

Sequence ATCTCTTGGTAAAGATAGTTCAGTGAATGCAAAT registered a PBM binding z-score of 0.811.

The sequence CGCCCAAGGTCATAGGAGGTCAGTGAAGACAGAT yielded a PBM binding z-score of 6.21.

As for GCTCGGAGGACAAGGTCCGAGCTTTGTCCGTAGA, the PBM binding z-score is -0.684.

TCTGCTAGGTCAAAGATGGTCAGCTAATCTGCTA came in with a PBM binding z-score of 1.68.

In turn, ACTAACAGGCCAAGTTTGGGTCACTCAAACAAAG had a PBM binding z-score of 0.973.

The sequence CCTTACGGGTCACTGACAGATTATAGCATTTGGA yielded a PBM binding z-score of 3.13.

Take AGTCAAAGTTCACAAGGTAACGTAAGATTCAGCT: the PBM binding z-score turned out to be 4.25.

The sequence ATCTCTAGGTAACTAAGTTCAGTGAATGCCGAAC came in with a PBM binding z-score of 4.26.

The sequence GAATATAGGTAATACAAGGTGAAAGTCCGATTGT displayed a PBM binding z-score of 0.758.

For ATCTGTAGGTAAAAGTTCAGTGAATCCCGAGGAT, the PBM binding z-score is 1.27.

Sequence CGAACTAGGGCATGAGTTGATAGCAAATGCCGAT had a PBM binding z-score of 0.0428.

For CCTAGCAGGCCAGTCTGGGTCACTCAAGGCTTGA, the PBM binding z-score stood at 0.512.

As to AATACAGGGTCATCGTAGTCCAGAGTACGCACAG, the PBM binding z-score was found to be 5.65.

Sequence TAGAGTAGGTTAGGGGCATTCAGAATGGCGTCGA registered a PBM binding z-score of 1.06.

The sequence TCTTGAAGATCAAAGGTTAAGAAAGCCGAAGCCT had a PBM binding z-score of 1.64.

In turn, CCTATTAGTTGACCATAAGGGCAACTGAAGCTCG came in with a PBM binding z-score of 1.08.

Regarding AGAATGAGGTTATCAAAGATCAGGGAAACGCTTG, the PBM binding z-score stood at 1.12.

TCATATAGGTAAAGGTGAAAATCGAACGATATGA: the PBM binding z-score stood at 0.688.

In turn, CGCGAAAGGTCGGTTGAGGTGAGTATACGGATAA gave a PBM binding z-score of 2.25.

CAAACCAGGTCACCGGAAGGTCAAAGTCCGCATG gave a PBM binding z-score of 6.39.

TGTCAAAGTTAAAAGGTAACGTAAGTATCCACAC gave a PBM binding z-score of 0.375.

The sequence GCTGCTAGGTCAACTGTTGGTCAGCTAAAGCTCG had a PBM binding z-score of 1.39.

In turn, GCTGCTAGGTCAACTCATGGTCAGCTAAAGCTCG came in with a PBM binding z-score of 1.71.

Sequence CCGACTGGGGCAAAGGTTTCCATACTCAGTACGA registered a PBM binding z-score of -0.277.

The sequence TTAGCAAGGTGAGCTGAGGTCGTTGATCCAACTC returned a PBM binding z-score of 4.01.

With TGTCGGAGGACACGAAAGGTCAGAGCTCGACATC, the PBM binding z-score stood at 3.34.

On to AGTCAAAGTTAACTAGGTAACGTAAGATTCAGCT, for which the PBM binding z-score was -0.0453.

Consider CGAACTAGGTCATTCACAGGACAGTGAATAGTAA, for which the PBM binding z-score was found to be 2.53.

On to TCATATAGGTAATACAGGTGGAAGTCGGCATCTA, for which the PBM binding z-score was found to be 1.14.

Regarding ATCTCTCGGTAAGACTCAGTTCAGTGAAGAACGC, the PBM binding z-score stood at 0.848.

In the case of TCATATAGGTAAACAGGTGAAAATCCGTAAGTTA, the PBM binding z-score stood at 1.39.

Consider TCTGCTAGGACAGTTGGTCAGCTAACGAGCTGCC, for which the PBM binding z-score is -0.792.

The values are drawn from the supplement of paper PMC6555819.
